Data taken from PubChem BioAssay AID1745848 (National Center for Advancing Translational Sciences (NCATS), 2022).
Among all 2,100 compounds or so, about 940 (45%) were called active. Another 48% or so got no clear call; they are omitted. The set was probably picked from earlier hits. The list shows a part of the results. Values without a mark were called inactive. The call rests on the fitted dose curve; in most records, active means well fitted inhibition curve with a large enough effect; inconclusive means small, poorly fitted or top-dose-only effect; inactive means no such curve, though single readings can be large or run the other way.

Assay: Confirmatory qHTS for Inhibitors of ATXN expression; further: nearly all actives have a fitted effect of over 65% in size;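 on activity change, negative = inhibition: 0% = DMSO vehicle wells and -100% = medium-only wells without cells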
Conditions: ATXN2-luciferase reporter cells, luminescence, 24 h; series mostly up to 11.5 µM; activity change, negative = inhibition: at the top concentration
Procedure, shortened: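 Cells carrying ATXN2-luciferase reporter exposed 24 h at 37 C to compound. Viability then read by CellTiter-Fluor (25 uM GF-AFC, 30 min), followed by SteadyGlo luminescence; medium-only wells set 100% inhibition.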
Potency means the concentration at half of the fitted maximal effect.

Compound | activity change, negative = inhibition | Potency
CC1=CC(C)(C)Nc2ccc(OC(=O)CN3C(=O)CCC3=O)cc21 |  | 3.55 µM (active)
Cc1cc[n+](C(C)C(=O)c2ccc(-c3ccccc3)cc2)cc1 (stereo unspecified) |  | 14.1 µM (active)
CCCC(=O)NC(c1ccc(Cl)cc1Cl)c1ccc2cccnc2c1O (stereo unspecified) |  | 2.82 µM (active)
C/C(=N\NC(=O)C1CCCN(S(=O)(=O)c2ccccc2)C1)c1ccccn1 (stereo unspecified) |  | 0.794 µM (active)
CCCCCc1ccc(OCCCC[n+]2cccc(C)c2)c(CCCCC)c1 |  | 14.1 µM (active)
CC(=O)NC(c1ccc2ccccc2c1)c1ccc2cccnc2c1O (stereo unspecified) |  | 0.141 µM (active)
C/C(=N\NC(=O)c1cc(C2CC2)nc2ccccc12)c1ccc(O)cc1O |  | 3.55 µM (active)
O=[N+]([O-])c1c(Nc2ccccn2)cc(Cl)c2nonc12 |  | 7.94 µM (active)
COc1cc(C)c(C(=O)CC(=O)c2c(C)cc(OC)cc2C)c(C)c1 | -2.99% | 
Cc1ccc(C)c(S(=O)(=O)N2CCN(Cc3ccc(O)c4ncccc34)CC2)c1 |  | 3.16 µM (active)
Cc1cc(NCc2ccccn2)n2nc(C)c(-c3ccc(Cl)cc3)c2n1 |  | 15.8 µM (active)
COc1ccc2c(c1)[nH]c1c(=O)n(/N=C/C3C(C)C=C(C)CC3C)c(=O)[nH]c12 (stereo unspecified) |  | 14.1 µM (active)
O=C(CCCN1C(=O)/C(=C/c2ccccc2Cl)SC1=S)NNC(=O)c1ccc(Cl)cc1 |  | 3.55 µM (active)
Nc1ccn([C@@H]2O[C@H](CO)[C@@H](O)C2O)c(=O)n1 (stereo partly specified) |  | 3.55 µM (active)
Oc1c(CN2CCOCC2)cc(COCc2ccccc2)c2cccnc12 |  | 3.16 µM (active)
COc1ccc([C@@]2(C(C)C)ON(c3ccccc3C(F)(F)F)C2=O)cc1 | -15.7% | 
COC(=O)C1=C(C)N(Cc2ccccc2)C(=NCCc2cccnc2)N[C@H]1c1ccc(Br)cc1 |  | 25.1 µM (active)
Oc1ccc2ccccc2c1/C=C/c1ccc2c(Br)cc(Br)c(O)c2n1 |  | 12.6 µM (active)
CC(C)(C)NCC(=Cc1ccccc1)C(=O)c1ccccc1 |  | 1.41 µM (active)
COc1ccc(Nc2c3ccccc3nc3ccccc23)cc1 |  | 14.1 µM (active)
Cn1c(CCN2CCN(c3ccccn3)CC2)nc2cc(NC(=O)COc3ccc(Cl)cc3)ccc21 |  | 11.2 µM (active)
CCN1CCN(C2=C(NS(=O)(=O)c3ccc(C)cc3)C(=O)c3ccccc3C2=O)CC1 |  | 3.16 µM (active)

Compound | activity change, negative = inhibition | Potency
Oc1c(C(c2ccccn2)N2CCCCC2)cc(Cl)c2cccnc12 (stereo unspecified) |  | 15.8 µM (active)
CCn1c2ccccc2c2cc(C3C(C#N)=C(N)Oc4n[nH]c(COC)c43)ccc21 (stereo unspecified) |  | 2.82 µM (active)
COc1cc(C(=O)NC(=S)NNC(=O)c2cnccn2)cc(OC)c1OC |  | 12.6 µM (active)
Cc1ccc(/C=N/NC(=O)C2=NNC(c3ccccc3)(c3ccccc3)C2)c(O)c1 |  | 2.82 µM (active)
Cc1cccc2sc(NNC(=O)c3ccc(S(=O)(=O)N4CCCC(C)C4)cc3)nc12 (stereo unspecified) |  | 7.94 µM (active)
CC(=O)Oc1ccc(N(C(C)=O)S(=O)(=O)c2ccc(C)cc2C)c2ccccc12 |  | 31.6 µM (active)
CC(=O)c1cccc(-c2csc3ncnc(Sc4nnnn4C)c23)c1 |  | 11.2 µM (active)
COc1cccc(/C=N/NC(=O)c2ccc(-c3ccccc3)cc2)c1O |  | 2 µM (active)
COC1=C(c2ccccc2)C(=O)c2ccccc2C1=O | -16.5% | 
Cc1cc(OCC(=O)NC(C)c2ccccc2)ccc1[N+](=O)[O-] (stereo unspecified) | -13.6% | 
Cc1nc(N/N=C/c2ccc(O)cc2O)cc(N2CCOCC2)n1 |  | 11.2 µM (active)
Cn1c(=O)c2c(nc(SCCN3CCOCC3)n2Cc2cccc3ccccc23)n(C)c1=O | -12.7% | 
O=C1/C(=C/c2ccc([N+](=O)[O-])cc2)C=C(c2ccccc2)N1c1ccc(O)cc1 |  | 2.51 µM (active)
CC(C)CC(N)c1csc(Nc2ccc(C(=O)N(C)Cc3ccccc3)cn2)n1 (stereo unspecified) |  | 12.6 µM (active)
COc1cccc(C=NNC(=O)c2ccncc2)c1O |  | 15.8 µM (active)
Cc1cccc(OCC(=O)NCC(=O)N/N=C/c2cc(Br)cc(Br)c2O)c1 |  | 8.91 µM (active)
CCC(CC)C(=O)c1c[nH]c(C(=O)NCc2ccccn2)c1 | -10.4% [at 57.5 µM] | 
O=C(c1ccco1)N1CCN(c2ncnc3scc(-c4cccs4)c23)CC1 | -20.8% | 
COc1ccc(Cc2[nH]n3c(=O)cc(C(C)C)nc3c2-c2ccccc2)cc1 |  | 8.91 µM (active)
COc1ccccc1N(CC(=O)N/N=C(\C)c1ccccc1O)S(=O)(=O)c1ccc(C)cc1 |  | 15.8 µM (active)
Cc1nc(SC2CC(=O)N(c3ccccc3)C2=O)n[nH]1 (stereo unspecified) | 5.8% [at 57.5 µM] | 
Cc1onc(-c2c(Cl)cccc2Cl)c1C(=O)N/N=C(\N)COc1ccc(Cl)cc1 |  | 2.51 µM (active)

Compound | activity change, negative = inhibition | Potency
O=C(CCCC(=O)Nc1cccc(Br)c1)N/N=C/c1cc([N+](=O)[O-])ccc1O |  | 3.16 µM (active)
CCCCC1C(=O)CC[C@H]2[C@@H]1CC(=O)[C@@H]2C/C=C\CCCC(=O)O (stereo partly specified) | -21.7% | 
COc1ccc(CC(=O)Nc2nc(-c3ccc(F)c(F)c3)cs2)cc1OC |  | 4.47 µM (active)
CC(C)CCNC(=O)COc1cccc2c1OC(C)(C)C2 | -12% [at 57.5 µM] | 
O=C(/C=C/c1ccco1)Oc1cc(Br)cc(/C=N/NC(=O)c2ccccc2O)c1 |  | 0.447 µM (active)
CCCc1cc(=O)n2[nH]cc(-c3ccc(Cl)cc3)c2n1 |  | 2.82 µM (active)
Cc1cc2oc3ccc(NCCC4CCCN4C)cc3c(=O)c2cc1C (stereo unspecified) |  | 31.6 µM (active)
C=CCNc1oc(-c2ccc(Cl)cc2)nc1C#N | -9.33% [at 57.5 µM] | 
COc1ccc(NS(=O)(=O)c2ccc(C(=O)Nc3c(C)n(C)n(-c4ccccc4)c3=O)cc2)cc1 | -4.47% | 
CN1CCC(N(C)C(=O)c2ccc(Cl)c(S(=O)(=O)N3CCc4ccccc43)c2)CC1 | -26% [at 57.5 µM] | 
CNc1ccc(Br)cc(C(=O)/C=C/c2ccc3c(c2)OCO3)c1=O | 7.11% | 
C=CCn1cnc2c(c1=O)c1nc3ccccc3nc1n2/N=C/c1cc(OC)c(OC)c(OC)c1 |  | 14.1 µM (active)
COc1cc(NC(=O)N2CCc3nc(Nc4cc(Cl)cc(Cl)c4)ncc3C2)cc(OC)c1OC |  | 3.98 µM (active)
CCCC(=O)NC(c1ccc(Cl)cc1)c1ccc2cccnc2c1O (stereo unspecified) |  | 1.58 µM (active)
Cc1ccc(S(=O)(=O)NCC(=O)N/N=C/c2ccccc2O)cc1 |  | 3.16 µM (active)
CCC(=O)NC(c1ccc(OC)cc1)c1cc(Cl)c2cccnc2c1O (stereo unspecified) |  | 3.16 µM (active)
C[C@@H]1C[C@@H]2O[C@H]2/C=C\C=C\C(=O)Cc2c(Cl)c(O)cc(O)c2C(=O)O1 |  | 0.631 µM (active)
CCCC(=O)NC(c1ccc(OC)c(OC)c1)c1cc(Cl)c2cccnc2c1O (stereo unspecified) |  | 2.51 µM (active)
CCCCOc1ccc(NC2=NC3(CCCC3)N=C(N)N2)cc1 | -18% [at 57.5 µM] | 
CCN1C(=O)/C(=C/c2nc3ccccc3c(=O)n2-c2ccccc2)c2ccccc21 |  | 25.1 µM (active)
CCn1cc(C(=O)NCc2cccc(F)c2)c(=O)c2cc(F)c(N3CCN(C(=O)c4ccco4)CC3)cc21 |  | 15.8 µM (active)
Cc1ccc(C(C)C)c(OCc2ccc(C(=O)N/N=C/c3cccc(O)c3O)cc2)c1 |  | 2.82 µM (active)

Compound | activity change, negative = inhibition | Potency
CN(C(=O)c1cnc(N2CCN(c3ncccn3)CC2)c2ccccc12)c1ccc(Cl)cc1 |  | 28.2 µM (active)
COc1ccc(-c2csc3ncnc(Sc4nnnn4C)c23)cc1 |  | 3.16 µM (active)
CCC(=O)NC(c1ccc(OC)c(OC)c1)c1cc(Cl)c2cccnc2c1O (stereo unspecified) |  | 2.82 µM (active)
CCN(CC)CCn1c2ccccc2c2cnc(N)c(C#N)c21 |  | 1.58 µM (active)
COc1cc(-c2cnc3c(NC=O)cc(-c4cccc(C(F)(F)F)c4)cn23)cc(OC)c1OC |  | 12.6 µM (active)
COc1ccc(CC(N)c2csc(NC(=O)c3ccccc3OC)n2)cc1 (stereo unspecified) | -21.7% [at 57.5 µM] | 
c1ccc(-c2nnc(-c3ccccn3)nc2NC2CCCCC2)cc1 |  | 1.12 µM (active)
CC(C)COc1cccc(C(=O)N(CC(=O)Nc2ccccc2C(F)(F)F)Cc2ccco2)c1 |  | 3.16 µM (active)
CC(=O)NC(c1ccc(C)cc1)c1cc(Cl)c2cccnc2c1O (stereo unspecified) |  | 2.51 µM (active)
Cc1cc(C)c2c(N)c3cccc(C)c3nc2n1 |  | 10 µM (active)
Cc1cc(C(=O)N/N=C/c2cc(Br)ccc2OC(=O)c2ccccc2Cl)n[nH]1 |  | 3.98 µM (active)
O=C(N/N=C/c1cc([N+](=O)[O-])ccc1O)c1c[nH]c2ccccc12 |  | 17.8 µM (active)
Cc1cccc(/C=C/C(=O)c2ccc([N+](=O)[O-])o2)c1 |  | 3.16 µM (active)
CCOC(=O)c1c(C)oc2c(F)c(F)c(F)c(F)c2c1=O |  | 3.98 µM (active)
COc1ccc(C(NC(=O)c2cccnc2)c2cc(Cl)c3cccnc3c2O)cc1OC (stereo unspecified) |  | 2.51 µM (active)
COc1cccc(CNc2nc(NCc3ccccc3)nc3ccsc23)c1 |  | 15.8 µM (active)
O=c1c2c(nc3c(-c4ccc(Cl)cc4)c[nH]n13)CCCC2 |  | 1.26 µM (active)
CCCCCC(=O)N/N=C(\C)c1ccccn1 |  | 0.501 µM (active)
CC1(C(=O)NC2CCN(Cc3ccccc3)CC2)CCN1Cc1ccc2ccccc2c1 (stereo unspecified) |  | 2.51 µM (active)
O=C1C=C(Nc2ccccc2O)c2ccccc2C1=O |  | 12.6 µM (active)
